Compound activity deposited in PubChem BioAssay by National Center for Advancing Translational Sciences (NCATS).
This is a sample that favours compounds with a hit; in the whole collection about 15% have one here.
12-LOX inh = ALOX12 (human) lipoxygenase inhibition; P18054; purified 12hLO, xylenol orange hydroperoxide absorbance; Potency, µM (top dose mostly 108 µM), inactives show at the top dose activity change, negative = inhibition, actives largely listed as inhibitors; 1.1% of 580,000 active
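Purified human 12hLO (150 nM final) in 25 mM Hepes, 0.01% Triton X-100, pH 7.0 was preincubated 15 min at room temperature with compound. Then 40 uM arachidonic acid was added, 30 min. Hydroperoxide was read by Fe-XO absorbance ratio 573/405 nm.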
TDP1 cell noCPT = qHTS for Inhibitors of human tyrosyl-DNA phosphodiesterase 1 (TDP1): qHTS in cells in absence of CPT; Potency, µM (titrated, usually from 46.2 µM), for inactives: top-dose activity change, negative = growth inhibition, usual class: inhibitors; DT40 Tdp1-/- hTDP1 cells, no CPT, ATP luminescence, 48 h; 15% of 420,000 active; AID 686978, 2013; also: nearly all actives have a fitted effect of over 55% in size
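Compound effects on proliferation are scored in DT40 Tdp1-/-;hTDP1 cells in the absence of CPT. ATP levels (CellTiter-Glo luminescence) are recorded after a ≥48 hr, 37 °C incubation.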
ELG1 repair inh = blocks ELG1-dependent DNA repair in HEK293T cells; Potency, µM (series often up to 46.1 µM), inactives show at the top dose activity change, negative = inhibition, actives largely listed as inhibitors; HEK293T ELG1-luciferase reporter, luminescence, 16 h; DNA damage induced by 5-fluorouridine; 2.3% of 330,000 active; also: nearly all actives have a fitted effect of over 55% in size
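Overnight (16 hr) co-exposure of 2,000 cells/well to 5-fluorouridine and compound at 37 °C preceded detection. Luciferase was quantified via ONE-Glo luminescence; loss of signal denotes inhibition.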
RORg inh = blocks mouse ROR gamma transcriptional activity; AID 2551; Potency, µM (highest dose often 53.6 µM), for inactives: top-dose activity change, negative = inhibition, hits mostly inhibitors; 5.4% of 310,000 active; P51450; Drosophila S2 Gal4-RORgamma UAS-luciferase reporter, 20 h; also: nearly all actives have a fitted effect of over 60% in size
Target sequence (P51450 whole entry, looked up, the tested form may be a part): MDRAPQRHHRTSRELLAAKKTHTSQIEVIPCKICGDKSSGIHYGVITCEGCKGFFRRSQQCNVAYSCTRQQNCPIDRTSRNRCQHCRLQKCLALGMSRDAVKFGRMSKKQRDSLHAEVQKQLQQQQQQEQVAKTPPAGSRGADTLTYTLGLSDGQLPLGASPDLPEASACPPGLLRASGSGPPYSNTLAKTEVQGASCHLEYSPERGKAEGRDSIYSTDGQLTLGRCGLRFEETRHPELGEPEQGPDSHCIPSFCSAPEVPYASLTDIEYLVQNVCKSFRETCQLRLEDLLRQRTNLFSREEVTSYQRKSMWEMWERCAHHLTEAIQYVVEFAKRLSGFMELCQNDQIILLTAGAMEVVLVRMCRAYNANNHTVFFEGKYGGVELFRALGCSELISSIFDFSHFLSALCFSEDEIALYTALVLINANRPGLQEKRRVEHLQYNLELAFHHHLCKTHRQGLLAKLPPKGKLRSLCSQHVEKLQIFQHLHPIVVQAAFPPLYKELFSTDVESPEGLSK
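Compounds are pin-transferred onto Drosophila Schneider cells expressing a copper-inducible Gal4–ROR gamma transactivation domain fusion. After 1 hr, copper sulfate is added to 700 uM final; luciferase is read 20 hr later.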
DT40 TDP1 CPT = DT40-hTDP1 cell growth loss with CPT. chicken DT40 Tdp1-/-;hTDP1 cells + 20 nM CPT, ATP luminescence, 48 h. Potency, µM (titrated, usually from 46.2 µM), for inactives: at the top dose activity change, negative = growth inhibition, most hits filed as inhibitors. 12% of 420,000 active. AID 686979; also: nearly all actives have a fitted effect of over 55% in size
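Chicken DT40 Tdp1-/- cells complemented with human TDP1, 400 cells/well, exposed to compounds plus 20 nM camptothecin for at least 48 h at 37 C; viability read as ATP content by CellTiter-Glo luminescence.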
VP16 counter = inhibits Gal4-VP16 luciferase reporter, ROR gamma counter-screen. Drosophila S2 Gal4-VP16 UAS-luciferase, luminescence, 20 h. Potency, µM (series often up to 53.6 µM), for inactives: top-dose activity, negative = inhibition, most hits filed as inhibitors. 3.5% of 310,000 active. AID 2546;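 also: Gal4-VP16 expression switched on by copper sulfate through the metallothionein promoter; nearly all actives have a fitted effect of over 50% in size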
* = called active by the depositor; ? = inconclusive; / = no result shown; [ ] = remark or other dose. Calls follow the shape of the dose curve; as a rule, active = well fitted curve in the direction sought with a large enough effect; inconclusive = small, poorly fitted or top-dose-only effect, or another doubt; inactive = no such curve, though single readings can be large; an effect the other way counts as inactive or inconclusive. % is scaled to controls: 0 for no effect and ±100 for the full control effect; potency is read from the fitted curve at half-maximal effect.

SMILES | 12-LOX inh | TDP1 cell noCPT | ELG1 repair inh | RORg inh | DT40 TDP1 CPT | VP16 counter
COc1cc(NS(=O)(=O)c2cccc([N+](=O)[O-])c2)c2ncccc2c1 | / | / | / | 1.12µM* | / | 2µM*
OC1c2ccccc2N=C2CCCN21 (stereo not drawn) | 6.0% | / | / | 16.7% | / | 7.0%
COc1ccccc1/C=C1\NC(=S)N(CC2CCCO2)C1=O (stereo not drawn) | 6.2% | -26.0% | -5.6% | 14.8% | -3.1% | 12.6µM*
CCCn1c(SCC(=O)Nc2cccc(S(=O)(=O)N(C)C)c2)nc2ccccc2c1=O | -6.0% | ? | 23.1µM* | 3.2% | ? | -1.3%
COc1ccc(Cn2c(C(=O)O)c(CNCCc3cc(OC)ccc3OC)c3ccc(C)cc32)cc1 | -19.2% | 16.4µM* | / | / | ? | /
Cc1nn(CCc2nnc(Nc3ccn(Cc4ccccc4Cl)n3)s2)c(C)c1Cl | -0.9% | / | / | / | / | /
Cc1c(C(=O)Nc2ccc(C(C)C)cc2)sc2nc[nH]c(=O)c12 | ? | 18.4µM* | / | / | 20.6µM* | /
COc1ccc(C2/C=C\CN(C(=O)Nc3ccccc3)CC(=O)N2Cc2ccc(F)cc2)cc1 (stereo not drawn) | 0.0% | ? | 14.1% | 10.4% | ? | 10.6%
Cc1ccccc1CC(=O)N1CCC2(CC1)N=C(c1cccc(Br)c1)NO2 | 7.7% | / | / | / | / | /
COCCNC(=O)C1COC2(CCN(C(=O)c3cccc(OC)c3)CC2)N1C(=O)c1ccc(F)cc1 (stereo not drawn) | -0.7% | / | / | / | / | /
Cn1ncc(Cl)c1C(=O)NCc1ccc(Cl)cc1 | -14.3% | 8.2µM* | ? | 42.4%[10 µM] | ? | ?
C/C(=N\NC(=O)c1ccc(N/N=C(\C)c2ccncc2)cc1)c1ccncc1 | -28.0% | 20.6µM* | 23.1µM* | -21.5% | ? | 5.2%
CC1COc2ccccc2N1C(=O)c1ccc(Cl)cc1 (stereo not drawn) | 9.7% | -20.3% | -7.6% | -2.6% | -7.0% | -6.3%
CN1CCN(c2nc(-c3ccc(Br)cc3)nnc2-c2ccccc2)CC1 | 5.2% | 11.6µM* | ? | ? | 16.4µM* | -8.9%
Cc1cccc(C(=O)Nc2sc3c(c2C(N)=O)CCCCC3)c1 | 10µM* | / | / | / | / | /
c1ccc(-c2cn(C[C@H]3CC[C@@H]([C@@H]4CC[C@H](Cn5cc(-c6ccccc6)nn5)O4)O3)nn2)cc1 | 11.6% | ? | -1.6% | 22.7% | 25.9µM* | 0.2%
NC(=O)c1nsc(C(=O)N(Cc2ccco2)C(C(=O)NCc2ccccc2)c2ccc(O)cc2)c1N (stereo not drawn) | ? | 11.6µM* | ? | ? | ? | 2.5%
COc1ccc(C(=O)NCC(=O)c2ccccc2)cc1 | 3.2% | -0.6% | ? | 10µM* | -9.5% | -27.1%
CCOC(=O)Nc1ccc(OC)cc1 | 25.1% | / | / | / | / | /
Cc1ccc(CN(CCN(C)C)C(=O)c2ccc(C#N)cc2)o1 | -27.5% | / | / | / | / | /
CCOc1ccccc1C(=O)N(C)C1CCc2nn(CC3CC3)c(=O)n2CC1 (stereo not drawn) | 42.2% | / | / | / | / | /
O=C(Nc1ccccc1Cl)c1ccc(Cl)cc1Cl | -3.2% | -23.9% | ? | 27.8% | -22.5% | 8.9%
Cc1c(C(=O)Nc2cccc(C(F)(F)F)c2)sc2nc3n(c(=O)c12)CCCC3 | -5.4% | 8.2µM* | / | / | 10.3µM* | /
Cc1ccc(NC(=O)CN2C(=O)NC3(CCCCC3)C2=O)cc1Cl | 17.2% | / | / | / | / | /
Cc1ccc(C(=O)N(CN2CCCC2=O)c2ccccc2)cc1C | -8.7% | ? | -2.0% | 2.8% | ? | -1.7%
SMILES | 12-LOX inh | TDP1 cell noCPT | ELG1 repair inh | RORg inh | DT40 TDP1 CPT | VP16 counter
Oc1ccccc1CN1CCC(O)(c2csc(CN3CC[C@@H](O)C3)n2)CC1 | 33.4%[176 µM] | / | / | / | / | /
CCCNCc1ccc(-c2ccc(Br)cc2)o1 | -29.2% | / | / | / | / | /
CCc1noc(-c2cn(C3CCCN(C(=O)c4cc(Cl)ccc4F)C3)nn2)n1 (stereo not drawn) | 56.6% | / | / | / | / | /
CCc1nnc(NC(=O)C2CCN(c3ncnc4sc(C)c(C)c34)CC2)s1 | 282.1% | -14.3% | ? | / | -21.1% | /
CC(C)c1ccc(C2Sc3ccccc3NC3=C2C(=O)c2ccccc23)cc1 (stereo not drawn) | ? | 16.4µM* | / | / | 16.4µM* | /
COc1ccc(OC)c(NC(=O)CSc2ccc(-c3ccco3)nn2)c1 | ? | ? | -6.0% | 2.4% | ? | -0.8%
CCSc1nnc(NC(=O)CSc2nccn2-c2cccc(C)c2)s1 | -21.8% | -4.8% | -0.9% | 11.2µM* | 1.0% | ?
COc1ccc2c(CNCCc3ccco3)c(C(=O)O)n(Cc3ccccc3)c2c1 | -1.3% | ? | / | / | -0.2% | /
Cc1ccc2c(CNCCc3ccccc3)c(C(=O)O)n(Cc3ccccc3C)c2c1 | -1.6% | ? | / | / | ? | /
CCOC(=O)[C@H]1[C@H]2COc3ccccc3[C@@H]2N2C(=O)c3cc(Br)ccc3NC(=O)[C@@]12C | -5.7% | -3.3% | -18.9% | / | -15.4% | /
COCC1CN(C)CC12CCN(S(=O)(=O)c1ccc3c(c1)CCC3)CC2 (stereo not drawn) | -26.4% | / | / | / | / | /
CCOc1ccc(N(CC)S(=O)(=O)N2CCCC(C(=O)Nc3cc(Cl)ccc3OC)C2)cc1 (stereo not drawn) | -13.6% | 18.4µM* | / | / | ? | /
COc1ccc(-n2c(O)c(C=Nc3ccccc3)c3ccccc3c2=O)cc1OC | 5.9% | ? | -12.3% | -1.1% | ? | ?
COc1cccc(/C=C(/C#N)c2nc3ccccc3[nH]2)c1OC(C)C | -27.6% | / | / | / | / | /
Cc1ccc(N(C)C(=O)c2cc(-c3ccco3)nc3ccccc23)cc1 | 35.5µM* | / | / | / | / | /
COC(=O)C1=C(C(=O)OC)SC2(S1)C(c1ccccc1)=CSC(C(=O)OC)=C2C(=O)OC | -23.9% | / | / | / | / | /
CCc1c(C(=O)N2CCCC3(CCNC3)C2)[nH]c2ccccc12 (stereo not drawn) | 41.6% | / | / | / | / | /
COc1cc(-c2cc(OC)c(O)c(OC)c2)cc(OC)c1O | -10.5% | 9.2µM* | / | / | 16.4µM* | /
CN(CC1CCN(CCc2ccc(F)cc2)CC1)C1CCN(Cc2cccnc2)CC1 | 6.5% | / | / | / | / | /
